# Reference: PubChem BioAssay
# What was measured:
# [1] = inhibitors of PAF-induced NFkB signaling in CF airway cells, dose response, cell-based, uHTS hits, panel, cytotoxicity readout (AID 624344); settings: CF bronchial epithelial cells, PAF-induced NFkB reporter inhibition, with PAF, run 1; at 79 µM (top of the series) unless noted
# [2] = as above; settings: CF bronchial epithelial cells, PAF-induced NFkB reporter inhibition, with PAF, run 2; at 79 µM (top of the series) unless noted
Structure (SMILES),inhibition [1] [%],inhibition [2] [%]
CC(=O)Oc1ccc(N(C(C)=O)S(=O)(=O)c2ccc(Cl)cc2)c2ccccc12,99.9,108
Cc1ccc(S(=O)(=O)CC(CN2CCCCC2)N2CCCCC2)cc1 (stereo not drawn),102,109
CCC(=NCCc1c(C)[nH]c2ccc(C)cc12)C1=C(O)CC(c2ccccc2)CC1=O (stereo not drawn),82.1,92
NC(=O)c1nsc(C(=O)N(c2ccccc2)C(C(=O)NCc2ccc(F)cc2)c2ccc(O)cc2)c1N (stereo not drawn),102,108
O=C(Nc1cccc(Cl)c1)Nc1csc([N+](=O)[O-])c1,114,97.5
c1cnc2ccc(-n3ccnc3)cc2c1,115,102
COc1cccc2c(SCC(=O)N/N=C/c3ccccc3)cc(C)nc12,104,106
CN1CCN(S(=O)(=O)c2ccc(Sc3nnnn3-c3ccccc3)c([N+](=O)[O-])c2)CC1,109,99.5
COc1ccc(-c2oc3ccc(-c4ccc5c(c4)OCO5)cc3c2C#CC2(O)CCCCC2)cc1,101,91.6
COc1ccc2cc3c(N)nn(C(=O)c4ccccc4[N+](=O)[O-])c3nc2c1,101,111
COc1cc(-c2cnc3c(NC=O)cc(-c4ccc(C)cc4)cn23)cc(OC)c1OC,70.3,70.5
CCOC(=O)c1[nH]c(C)c(C(=O)N2CCc3ccccc32)c1C,34.1,43.6
Cc1ccc(-n2nnnc2Sc2ccc(S(=O)(=O)NCCN(C)C)cc2[N+](=O)[O-])cc1,104,114
COc1ccc(Nc2nc(-c3cccs3)nc3ccccc23)cc1S(=O)(=O)N1CCOCC1,104,102
